This is a sample that favours compounds with a hit; in the whole collection about 7.8% have one here.
HCMV inh: human cytomegalovirus inhibition; activity change, negative = inhibition, % at 57.5 µM; AID 1259415; HFF cells, HCMV-luciferase reporter, 72 h; stronger effect = lower value; actives 4.5% (n = 410,000); in the data active = activity change below about -60%; inconclusive = no clear call, values can overlap the other calls; inactive = above about -39%
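Screen run at 2 compound doses on HFFs infected with reporter HCMV, MOI 1 PFU/cell. Luciferase activity from cell lysates at 72 h post infection gave inhibition relative to buffer-only and Salinomycin wells.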
Marburg entry inh: Marburg virus entry inhibition; Marburg virus pseudotyped entry inhibition, cell reporter; Potency, µM (series often up to 37.8 µM), for the others: at the top dose activity change, negative = inhibition, usual class: inhibitors; actives 1.8% (n = 300,000); AID 540276; calls by dose curve; tested in HEK293 cells; note: potency is the fitted concentration of half-maximal effect
HCV inhibitor: inhibitors of hepatitis C virus infection; Huh7.5.1 HCVcc-Cre infection, luciferase reporter, 44 h; actives 3.4% (n = 340,000); Potency, µM (top dose mostly 41.8 µM), without a hit: at the top dose activity change, negative = inhibition, hits mostly inhibitors; active = well fitted inhibition curve with a large enough effect; inconclusive = small, poorly fitted or top-dose-only effect, or another doubt; inactive = no such curve, though single readings can be large or run the other way; note: potency is the fitted concentration of half-maximal effect
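HCVcc-Cre virus at an moi near 0.5 was added right after compound to cells cultured 4 h from seeding (1,000 cells/well). Luciferase activity was determined 44 h later, 15 min after substrate addition at RT.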
VACV mCherry inh: inhibitors of vaccinia virus infection (mCherry reporter signal); AID 720579; Potency, µM (titrated, usually from 36.5 µM), inactives show top-dose activity change, negative = inhibition, actives largely listed as inhibitors; Vaccinia virus mCherry reporter infection, fluorescence; actives 0.63% (n = 310,000); calls by dose curve; tested in A549 cells; note: potency is the fitted concentration of half-maximal effect; nearly all actives have a fitted effect of over 35% in size
LASV entry inh: blocks Lassa virus binding to or entry into cells | Potency, µM (top dose mostly 37.9 µM), without a hit: at the top dose activity change, negative = inhibition, hits mostly inhibitors | actives 1.2% (n = 300,000) | Lassa virus pseudotype entry inhibition, cell reporter; calls by dose curve; tested in HEK293 cells; note: potency is the fitted concentration of half-maximal effect; nearly all actives have a fitted effect of over 50% in size
Vaccinia Venus: vaccinia inhibition (Venus reporter). Potency, µM (titrated, usually from 36.5 µM), for inactives: top-dose activity change, negative = inhibition, actives largely listed as inhibitors. Vaccinia virus Venus reporter expression, fluorescence. actives 0.46% (n = 330,000); calls by dose curve; tested in A549 cells; note: potency is the fitted concentration of half-maximal effect; nearly all actives have a fitted effect of over 30% in size
* = called active by the depositor; i = inactive; ? = inconclusive; / = not tested or not shown; ! = not active in a repeat; [ ] = dose if it differs, or a comment. % is set by controls: 0 for no effect and ±100 for the full control effect.

SMILES	HCMV inh	Marburg entry inh	HCV inhibitor	VACV mCherry inh	LASV entry inh	Vaccinia Venus
CC(C)c1ccc(N(CC(=O)NCCc2ccccc2)C(=O)c2csnn2)cc1	-9	?	?	-3%	?	5%
C=CCNC(=O)CSc1nnc(C(CC)N(C)C)n1C1CCCCC1 (stereo not drawn)	0	/	23%	/	/	/
CC(NC(=O)c1cccc(Br)c1)c1ccccc1 (stereo not drawn)	-70*	?	-5%	i	-13%	-14%
Cc1ccccc1OCC(O)CNC1CCC(NCC(O)COc2ccccc2C)CC1 (stereo not drawn)	-100*	1.1µM*	?	3.2µM*	?	10µM*
Cc1[nH]n(-c2ccccc2)c(=O)c1C(=O)c1ccccc1	58	-29%[46.1 µM]	2%	i	?	-11%
CCOc1ccc2nc(NC3=NC(C)(C)C=C(C)N3)nc(C)c2c1	4	?	?	/	-7%	/
COc1ccc(Nc2cc(C(=O)NCc3ccccc3)c3ccccc3n2)cc1	?	?	/	0%	-6%[46.1 µM]	-2%
CC1=Nc2ccccc2N=C(NC(=O)CSC(=S)N2CCCCC2)C1c1ccccc1 (stereo not drawn)	10	10µM*	?	-21%	-5%[46.1 µM]	-15%
Cc1cc(C)nc(NC(N)=NCCc2ccccc2)n1	-96*	7.1µM*	11µM*	?	?	?
O=C1C=C(Nc2ccccc2)C(=O)c2ccccc21	-30	/	-16%	-25%	/	?
COc1ccc(NC(=O)Cn2c(=O)n(Cc3ccco3)c(=O)c3cc(OC)c(OC)cc32)cc1	-97*	11%[46.1 µM]	/	2%	?	5%
CCN1CCOC(=O)C1CC(=O)Nc1cc(Cl)ccc1C (stereo not drawn)	-1	-12%[46.1 µM]	/	-10%[7.34 µM]	9%[46.1 µM]	-5%[7.34 µM]
CCOC(=O)N1CCC(NC(=O)c2ccc3c(c2)N(Cc2ccccc2C)C(=O)c2ccccc2S3=O)CC1 (stereo not drawn)	-17	-25%[46.1 µM]	/	-8%	2%[46.1 µM]	-18%
O=Cc1cc2c3c(c1)CCCN3CCC2	/	/	/	-15%	/	-8%
CCOC(=O)c1cccc(NC(=O)/C=C/c2ccc3c(c2)OCO3)c1	-11	?	13µM*	-23%	?	?
Cc1ccc(C2CC(=O)n3nc(-c4ccc(F)cc4)nc3S2)cc1 (stereo not drawn)	9	-4%[46.1 µM]	/	i	2%[46.1 µM]	-15%
O=C1CCCC2=C1C(c1ccccc1)NC(=S)N2 (stereo not drawn)	-103*	-19%[46.1 µM]	25%	-1%	-5%	-9%
O=c1[nH]nc(SCCS(=O)(=O)c2ccc(F)cc2)n1-c1ccc2c(c1)OCCO2	-81*	?	4%	?	-16%[46.1 µM]	1.6µM*
COc1ccc(NC(=O)Cn2c(=O)n(-c3ccc(C)cc3)c(=O)c3c2cnn3C)cc1	28	?	/	-7%	-9%[46.1 µM]	-9%
Cn1nnnc1Sc1ncnc2scc(-c3cc4ccccc4o3)c12	-100*	/	/	/	/	/
C=C1C(=O)[C@@]23[C@H](O)C[C@@H]4C(C)(C)CC[C@H](O)[C@]4(C)[C@@H]2C[C@H](O)[C@@H]1[C@H]3O	-76*	21µM*	2%	?	?	4.5µM*
C/C(=N\Nc1nc2ccccc2[nH]1)c1ccc(C)o1	89	?	7%	-15%	12%	-5%
CCOC(=O)C(=O)Nc1ccc(OCc2ccccc2)cc1	-18	10%	24%	i	19%	29%
Cc1cccc(Cn2c(NCC(C)O)nc3c2c(=O)n(C)c(=O)n3C)c1 (stereo not drawn)	?	-11%	4.5µM*	/	-5%	-41%
CCCn1c(=O)c2sccc2n2c(CCCC(=O)Nc3ccc(Oc4ccccc4)cc3)nnc12	-61*	/	/	-19%	-24%[46.1 µM]	-9%
SMILES	HCMV inh	Marburg entry inh	HCV inhibitor	VACV mCherry inh	LASV entry inh	Vaccinia Venus
Cc1cccc(Nc2nc3c(s2)CCCC3)c1	63	?	-8%	-27%	?	-16%
CN1C[C@H](C(=O)N[C@]2(C)O[C@@]3(O)C4CCCN4C(=O)[C@H](Cc4ccccc4)N3C2=O)C[C@@H]2c3cccc4[nH]cc(c34)C[C@H]21 (stereo partly drawn)	/	1.1µM*	/	/	/	/
COCC(=O)N1CCc2ccc(NC(=O)c3ccc(C(F)(F)F)cc3)cc2C1	?	?	?	i	-13%[46.1 µM]	-13%
COC(=O)N[C@@H](C=Cc1ccccc1)[C@@H](C)[N+](=O)[O-]	/	2%[14.2 µM]	/	/	/	/
CCN(CC)CCCNC(=O)CSc1nc2nc(C)c(Cc3c(F)cccc3Cl)c(C)n2n1	-39	?	/	-14%	-3%[46.1 µM]	-3%
Nn1c(SC/C=C/c2ccccc2)nnc1-c1ccncc1	-69*	22%	15%	i	-20%	-15%
COC(=O)c1c(NC(=O)c2cc(=O)c3ccc(C)c(C)c3o2)sc2c1CCCC2	5	18%[46.1 µM]	/	5%	-7%[46.1 µM]	1%
COc1ccc(C(=O)NCCn2cc(SCC(=O)NCCc3ccc(OC)c(OC)c3)c3ccccc32)cc1	-17	-8%[46.1 µM]	/	-12%	-30%[46.1 µM]	-16%
CCN1C(=O)/C(=C/c2nc3ccccc3c(=O)n2-c2ccccc2)c2ccccc21	-102*	-25%	-9%	/	?	?
OC1(c2cccnc2)CCN(Cc2ccc3c(c2)CN(Cc2ccc(F)c(F)c2)CCO3)CC1	/	/	/	-12%	/	-11%
C/C(=N/NC(=O)CSc1nc2ccccc2n1C)c1ccncc1	-101*	3%[46.1 µM]	11%	i	17%[46.1 µM]	-10%
CCCCOc1ccc(C(=O)OC2CC(C)N(C)CC2C)cc1 (stereo not drawn)	2	?	4.5µM*	-23%	3%	-17%
O=S1(=O)N=C(Nc2nc3c(s2)CCCC3)c2ccccc21	55	?	-7%	-18%	7.1µM*	-23%
COc1cccc(OCc2cc(C(=O)N(Cc3nccn3C)C(C)C)no2)c1	-27	/	-5%	/	/	/
COc1cccc(-c2sc3ccc(OC)cc3c2C#CC(C)(C)O)c1	2	/	7.1µM*	?	/	?
CSc1nc(Sc2ccccc2)c2ccccc2n1	-20	?	4.5µM*	-1%	-1%	3%
CCCCc1ccc(C(=O)Nc2ccc3nc(N(CC)CC)cc(C)c3c2)cc1	-61*	?	/	-16%	-11%[46.1 µM]	-19%
Cc1nc(-c2c(-c3ccc(O)cc3O)noc2C(F)(F)F)cs1	-67*	?	?	/	?	?
COC1=CC2C(=O)C(C1=O)[C@H](c1ccccc1)[C@H]2C (stereo partly drawn)	/	-3%[14.2 µM]	/	/	/	/
Nc1ccccc1C(=O)NC(=O)Nc1ccc(Oc2ncc(Br)cn2)c(Cl)c1	-87*	-20%	-9%	-12%	?	?
Fc1ccccc1CNC1CN2CCC1CC2 (stereo not drawn)	-28	1%[46.1 µM]	16%	-10%	/	-3%
C/C(=N\NC(=S)NC1CCCCC1)c1ccc(Cl)c(Cl)c1	-14	/	-1%	/	/	/
CC(C)=CCc1c2c(c3occ(-c4ccc(O)c(O)c4)c(=O)c3c1O)C=CC(C)(C)O2	-29	?	?	10µM*	16µM*	11µM*
COC(=O)C1=C(c2ccccc2)c2ccccc2S(=O)(=O)N1CC(=O)Nc1ccc(F)c(F)c1	-30	?	/	-12%	11µM*	1%
COc1ccc(C(=O)NCc2cc(C)nc3ccccc23)cc1	-24	?	16µM*	/	?	/
